This is a sample that favours compounds with a hit; in the whole collection about 10% have one here.
G9a inh = G9a (human) methyltransferase inhibition; Q96KQ7; G9a H3K9 monomethylation, AlphaScreen, 2 h; Potency, µM (highest dose often 102 µM), inactives show at the top dose activity, negative = inhibition, usual class: inhibitors; hit rate 8.8% among 350,000; further: potency means the concentration at half of the fitted maximal effect; on the % scale 0 is the no-effect control and ±100 the full control effect; nearly all actives have a fitted effect of over 75% in size
Target sequence (Q96KQ7 913-1193 limits assumed): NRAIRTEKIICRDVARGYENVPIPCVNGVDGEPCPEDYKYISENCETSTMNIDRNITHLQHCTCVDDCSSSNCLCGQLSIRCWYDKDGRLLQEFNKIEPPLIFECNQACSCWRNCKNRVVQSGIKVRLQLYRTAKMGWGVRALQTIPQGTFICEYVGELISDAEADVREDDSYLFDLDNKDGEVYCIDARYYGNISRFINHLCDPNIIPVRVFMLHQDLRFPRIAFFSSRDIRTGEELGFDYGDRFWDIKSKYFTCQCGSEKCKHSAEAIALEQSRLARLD
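Step 1: enzyme (final 20 nM) with compound, 15 min RT. Step 2: substrate peptide 500 nM and SAM 20 uM, 2 h RT. Step 3: anti-H3K9me1 antibody and AlphaScreen beads, 10 min, then plate read.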
JMJD2A Tudor inh = blocks the human JMJD2A Tudor domain; O75164; AlphaScreen JMJD2A-Tudor / H3K4me3 peptide binding; Potency, µM (series often up to 114 µM), for the others: top-dose activity change, negative = inhibition, usual class: inhibitors; hit rate 4.4% among 390,000; further: potency means the concentration at half of the fitted maximal effect; on the % scale 0 is the no-effect control and ±100 the full control effect; nearly all actives have a fitted effect of over 50% in size
BAZ2B block = blocks human BAZ2B; Potency, µM (highest dose often 114 µM), inactives show top-dose activity change, negative = inhibition, hits mostly inhibitors; Q9UIF8; AID 504333; AlphaScreen BAZ2B-H3K14Ac peptide displacement; hit rate 4.4% among 360,000; further: potency means the concentration at half of the fitted maximal effect; on the % scale 0 is the no-effect control and ±100 the full control effect; nearly all actives have a fitted effect of over 60% in size
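Compounds, titrated to a top concentration of 110 uM, were incubated 30 min at room temperature with preformed BAZ2B/acetyl-K14 H3 peptide complex (50 nM each). Proximity signal was measured by AlphaScreen after 20 min with beads.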
CtBP-E1A blk = CtBP/E1A binding inhibition; AlphaScreen GST-E1A/His-CtBP binding, 1536-well; hits give low values; activity change, % (test concentration not listed); hit rate 0.49% among 340,000; in the data active means activity change below about -65%; inconclusive means mostly about -30% to -63%; further: on the % scale 0 is the no-effect control and ±100 the full control effect
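In 5 uL wells, 23 nL compound meets equimolar GST-E1A and His-CtBP (5X stock 125 nM each) for 2 h, 37 °C. Beads (5X, 50 ug/mL) then 1 h, 37 °C, dark.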
HP1b binding inh = blocks HP1-beta chromodomain binding to methylated histone tails. AlphaScreen HP1-beta / biotin-H3K9me3 peptide binding. Potency, µM (highest dose often 114 µM), inactives show top-dose activity change, negative = inhibition, usual class: inhibitors. hit rate 0.56% among 390,000. AID 540317; further: potency means the concentration at half of the fitted maximal effect; nearly all actives have a fitted effect of over 70% in size
Target sequence (P83916 whole entry, looked up): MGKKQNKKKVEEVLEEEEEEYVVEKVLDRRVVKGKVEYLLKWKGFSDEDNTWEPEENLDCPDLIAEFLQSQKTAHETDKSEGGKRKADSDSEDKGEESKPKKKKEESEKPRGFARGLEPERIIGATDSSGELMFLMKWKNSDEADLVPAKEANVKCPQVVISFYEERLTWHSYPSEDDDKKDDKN
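HP1-beta protein (50 nM final) preincubated 30 min at room temperature with biotinylated H3(1-18)K9me3 peptide (50 nM) in PBS pH 7.4, 0.01% Tween-20, then compound added for 30 min. AlphaScreen streptavidin donor/nickel chelate acceptor beads (10 ug/mL final), 30 min dark, luminescence read.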
Six1-Eya2 inh = Six1/Eya2 interaction inhibition; activity change, % (test concentration not listed); AlphaScreen GST-Six1/His-Eya2 binding, biochemical; hits give low values; hit rate 0.56% among 360,000; Q15475+O00167; in the data active means activity change below about -65%; inconclusive means mostly about -30% to -63%; further: on the % scale 0 is the no-effect control and ±100 the full control effect
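AlphaScreen with GST-Six1 and His-Eya2 (5X mix: 250 nM and 500 nM), glutathione donor and nickel acceptor beads; buffer 50 mM Tris pH 8.0, 300 mM NaCl, 1 mM TCEP; 1 h at 37 C in the dark.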
Active calls of the source: *; ? = inconclusive; / = no result given; ! = a repeat was not active; [ ] = dose if it differs, or a comment. Unless noted, the call rests on the fitted dose curve; in most records, active means well fitted inhibition curve with a large enough effect; inconclusive means small, poorly fitted or top-dose-only effect; inactive means no such curve, though single readings can be large or run the other way.

SMILES | G9a inh | JMJD2A Tudor inh | BAZ2B block | CtBP-E1A blk | HP1b binding inh | Six1-Eya2 inh
COc1cc(CN2CCC(Cc3ccccc3)CC2)cc(OC)c1OC | / | 25µM* | 79µM* | -7 | ? | -4
CC[C@H](C)[C@H]1O[C@]2(CC[C@@H]1C)C[C@@H]1C[C@@H](C/C=C(\C)[C@H](O[C@@H]3C[C@H](OC)[C@H](O[C@@H]4C[C@H](OC)[C@@H](O)[C@H](C)O4)[C@H](C)O3)[C@@H](C)/C=C/C=C3\CO[C@@H]4[C@H](O)C(C)=C[C@@H](C(=O)O1)[C@]34O)O2 | 5%[59 µM] | / | / | / | / | /
O=c1[nH]c(SCc2n[nH]c(=S)n2-c2ccccc2)nc2sc3c(c12)CCC3 | 2µM* | 56µM* | -33% | ? | -8% | -14
CNS(=O)(=O)c1ccc(NC(=O)c2ccccn2)cc1 | 11%[59 µM] | 13µM* | 7% | -1 | -4% | 4
O=C(Nc1ccc(S(=O)(=O)N2CCCCC2)cc1)c1ccc(=O)[nH]c1 | 14µM* | -10% | -1% | -23 | 22% | -5
Nc1c(O)cccc1C(=O)O | / | 56µM* | / | -8 | -15% | -8
COc1ccc(CN2CCc3c(c(=O)n4ncc(C(=O)N5CCN(c6ccc(F)cc6)CC5)c4n3C)C2)cc1 | 4%[59 µM] | -11% | 79µM* | / | 26%[57 µM] | /
COc1ccc(NC(=O)CSc2nc3ccccc3n2CC(=O)N2CCCC(C)C2)cc1 (stereo not drawn) | 2%[12.7 µM] | 9% | -16% | / | 35% | /
Cc1ccc(NC(=O)CCC(=O)NCCO)cc1 | 1% | 2% | 9% | 0 | 28% | -1
CN(CCNC(=O)c1cccc(N2CCCC2=O)c1)Cc1ccccc1 | -15% | -14% | 12% | 4 | 64% | 0
CCOC(=O)c1c(C)oc2nc(C)nc(NCCc3ccc(OCC)c(OCC)c3)c12 | -26%[59 µM] | -13% | -10%[57.1 µM] | / | 14% | /
C=CCn1c(SCC(C)=O)nc2scc(-c3ccco3)c2c1=O | 7.9µM* | 50µM* | 45µM* | 3 | ? | -5
COc1cccc(/C=N/Nc2ncnc3c2ncn3Cc2ccccc2)c1O | 14%[59 µM] | -19% | -21% | -87* | 21% | -78*
CNC(=S)NNc1nc(C)cc(C)n1 | 1.3µM* | ? | -17% | 1 | 79µM* | 16
O=C(O)COc1ccc(Br)cc1/C=C1/SC(=O)N(CC(=O)N2CCCC2)C1=O | -36%[2.33 µM] | ? | 4% | -2 | 38% | 4
O=S(=O)(Nc1nc2n(n1)C(c1ccccc1)C=C(c1ccc(Cl)cc1)N2)c1ccccc1 (stereo not drawn) | ? | -5% | 79µM* | / | 55% | /
CCCC(=O)c1ccc(OC(=O)c2c(-c3ccccc3Cl)noc2C)cc1 | 46%[59 µM] | 31% | 22% | / | 76% | /
CC1CCN(CCC(=O)Nc2ccc3c(c2)OCCO3)CC1 | -47% | / | 56µM* | / | / | /
Cc1ccc(C(C)C)cc1OCC(=O)NNC(=O)Nc1ccccc1 | 79µM* | -11% | 7% | 2 | 48% | -4
COc1cc(C2NC(=O)C(C#N)=C(Nc3cccc(C)c3)S2)ccc1O (stereo not drawn) | 45µM* | -10% | -29% | / | 17% | 0
Cc1cc(NC(=O)c2ccc3[nH]c(C)c(C)c3c2)ccn1 | ? | -17% | 50µM* | -12 | 13% | -13
CCC(C)N(C(=O)Cn1c(Cl)nc2c1c(=O)n(C)c(=O)n2C)C1CCS(=O)(=O)C1 (stereo not drawn) | / | -14% | -5% | -7 | 15% | 2
Cc1ccc(-n2nc(C(=O)c3ccccc3)n3c(=O)c(Cc4ccccc4)nnc23)cc1 | / | -20% | / | -26 | 6% | -20
CN1CCN(Cc2c(O)ccc3cc(Br)ccc23)CC1 | 5µM* | ? | / | 3 | 1% | -2
CCN(CC)S(=O)(=O)c1nnc(NC(=O)c2ccc(C(C)C)cc2)s1 | -17%[59 µM] | -16% | -13% | / | 13% | /
CCC(C(=O)Nc1cc(Cl)ccc1OC)n1nc(-c2ccccc2)ccc1=O (stereo not drawn) | 4%[59 µM] | -22% | -1% | / | 28% | /
O=C(c1cc2nc(-c3ccco3)cc(C(F)(F)F)n2n1)N1CCN(c2ccccc2)CC1 | 45µM* | -27% | ? | 10 | 11% | -8
